# Source: PubChem
# Sampled rows, rich in hits. Any-hit rate of the full collection: about 2.8%.
# S2 tox = cell viability loss in ATXN counter-screen; S2 cells (HEK-293 line with an ATXN2-luciferase reporter) viability, CellTiter-Fluor protease fluorescence, 24 h; Potency, µM (highest dose often 56.7 µM), most hits filed as cytotoxic; 400,000 tested, 0.49% active; further: nearly all actives have a fitted effect of over 40% in size
# Six1-Eya2 inh = Six1/Eya2 interaction inhibition. 360,000 tested, 0.56% active. Q15475+O00167. activity change, % (test concentration not listed). AlphaScreen GST-Six1/His-Eya2 binding, biochemical; stronger effect = lower value; in the data active means activity change below about -65%; inconclusive means mostly about -30% to -63%
# Target sequence (O00167 whole entry, looked up): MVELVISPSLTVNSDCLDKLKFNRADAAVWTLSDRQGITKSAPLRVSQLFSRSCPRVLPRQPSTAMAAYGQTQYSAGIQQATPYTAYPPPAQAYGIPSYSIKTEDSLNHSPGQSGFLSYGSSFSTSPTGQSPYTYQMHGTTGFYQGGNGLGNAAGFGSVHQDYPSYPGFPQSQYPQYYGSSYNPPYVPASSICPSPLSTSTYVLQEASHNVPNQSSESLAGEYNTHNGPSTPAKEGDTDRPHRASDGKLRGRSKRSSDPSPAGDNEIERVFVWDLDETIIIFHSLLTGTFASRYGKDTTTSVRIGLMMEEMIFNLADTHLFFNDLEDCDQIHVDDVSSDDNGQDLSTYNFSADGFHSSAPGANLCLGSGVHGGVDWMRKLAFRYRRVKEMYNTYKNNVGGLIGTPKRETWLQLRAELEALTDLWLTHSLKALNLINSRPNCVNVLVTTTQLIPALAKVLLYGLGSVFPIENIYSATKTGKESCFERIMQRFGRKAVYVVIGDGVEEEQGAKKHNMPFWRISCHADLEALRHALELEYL
# Target sequence (Q15475 whole entry, looked up): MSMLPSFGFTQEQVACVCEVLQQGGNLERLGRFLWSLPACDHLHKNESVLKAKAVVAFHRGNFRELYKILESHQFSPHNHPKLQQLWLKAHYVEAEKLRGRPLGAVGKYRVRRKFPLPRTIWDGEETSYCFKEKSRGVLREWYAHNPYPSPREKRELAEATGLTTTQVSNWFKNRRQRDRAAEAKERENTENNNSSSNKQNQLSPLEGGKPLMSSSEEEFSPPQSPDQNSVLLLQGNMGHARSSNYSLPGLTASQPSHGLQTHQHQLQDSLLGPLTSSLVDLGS
#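 GST-Six1 + His-Eya2 (5X stock: 250/500 nM); Tris pH 8.0, 300 mM NaCl, 0.05% BSA, 0.02% Tween 20; GSH donor/Ni acceptor beads; 1 h 37 °C dark; AlphaScreen readout.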
# HepG2 tox = counter-screen for TGF-b inhibitors: cytotoxicity in HepG2 cells; HepG2 CAGA-GFP viability, ATP luminescence, 18 h; Potency, µM (highest dose often 46.1 µM), most hits filed as cytotoxic; 410,000 tested, 0.76% active
#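 HepG2 CAGA-GFP cells (1000/well, DMEM with 1% FBS) received compound, then TGF-beta at 500 pg/mL final, and were incubated 18 hours at 37 degrees C. Viability was read by CellTiter-Glo luminescence. Media-only wells were set as complete cell-killing and DMSO as no toxicity.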
# CtBP-E1A blk = CtBP/E1A binding inhibition; AlphaScreen GST-E1A/His-CtBP binding, 1536-well; stronger effect = lower value; activity change, % (test concentration not listed); 340,000 tested, 0.49% active; in the data active means activity change below about -65%; inconclusive means mostly about -30% to -63%
#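 Steps: dispense buffer (Tris pH 8.0, NaCl 300 mM, TCEP 1 mM, BSA, Tween 20); add 5X protein mix (GST-E1A, His-CtBP, 125 nM each); pin 23 nL compound; 2 h at 37 °C, dark; add 5X beads (50 ug/mL); 1 h; read.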
# TGFb SMAD3 inh = TGF-b pathway inhibition; 410,000 tested, 1.2% active; HepG2 CAGA-GFP TGF-b/SMAD3 reporter, GFP fluorescence, 18 h; TGF-beta stimulated, 500 pg/mL final; AID 588855; Potency, µM (titrated, usually from 46.1 µM), most hits filed as inhibitors; further: nearly all actives have a fitted effect of over 65% in size
#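 Smad-responsive CAGA-GFP expression was quantified in HEPG2 cells exposed to compounds and 500 pg/mL final TGF-beta for 18 h at 37 degrees C; unstimulated wells defined full inhibition.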
# ATXN2 expr inh = inhibitors of ATXN2 expression. HEK-293 ATXN2-luciferase reporter, luminescence, 24 h. Potency, µM (titrated, usually from 57 µM), hits mostly inhibitors. 360,000 tested, 0.72% active. AID 1745845; further: nearly all actives have a fitted effect of over 55% in size
#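 qHTS (up to 57 uM final) was run with 24 h compound exposure of reporter cells at 37 °C. Each well was multiplexed: SteadyGlo luminescence measured ATXN2-luciferase expression after a fluorogenic Gly-Phe-AFC viability readout (25 uM final).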
# Hits are given with their value; - = inactive; ? = inconclusive; . = no result shown; [ ] = remark or other dose. Unless noted, the call rests on the fitted dose curve; in most records, active means well fitted curve in the direction sought with a large enough effect; inconclusive means small, poorly fitted or top-dose-only effect, or another doubt; inactive means no such curve, though single readings can be large; an effect the other way counts as inactive or inconclusive.
SMILES,S2 tox,Six1-Eya2 inh,HepG2 tox,CtBP-E1A blk,TGFb SMAD3 inh,ATXN2 expr inh
CC(C)C[C@@H](COCc1ccc([N+](=O)[O-])cc1)N1CCN(C(=O)c2ccc(C(F)(F)F)cc2)CCC1=O,?,-69,.,-90,.,-
C[C@@H](Oc1cc(-n2cnc3ccc(CN4CCN(C)CC4)cc32)sc1C(N)=O)c1ccccc1C(F)(F)F,.,.,.,.,.,30.6µM
CC[n+]1c(/C=C/c2ccc(N(C)C)cc2)ccc2ccccc21,.,-,-,-,3.5µM,?
COc1cc2c(cc1NC(=O)CCC(=O)O)oc1ccccc12,-,-,-,-,-,-
Cc1coc2ccccc2c1=O,-,.,.,.,.,-
C#CC1(O)CC[C@H]2[C@@H]3CCC4=CCCC[C@@H]4[C@H]3CC[C@@]21C (some centres not stated),-,.,.,.,.,-
C[C@@H]1C(=O)O[C@@H]1[C@@H](C)CO[Si](c1ccccc1)(c1ccccc1)C(C)(C)C,.,.,-,.,-,.
CCOC(=O)c1c(NC(=O)c2cc(-c3ccccc3OC)on2)sc(C)c1C,-,.,-,.,-,-
CCN1C[C@@H]2[C@@H]3C(=O)N(Cc4ccccc4)C(=O)[C@@H]3[C@](Cc3ccccc3)(C1=O)N2C(=O)c1ccc(C(C)(C)C)cc1,31.6µM,-,-,-,-,?
CCCn1c(=O)c2sccc2n2c(CCCC(=O)Nc3ccc(Oc4ccccc4)cc3)nnc12,.,.,-,.,17.8µM,.
Oc1ccc(/C=N/NC(=S)NCCN2CCOCC2)c(O)c1,-,-89.6,-,.,-,.
COc1cc(C)c(CN2C[C@H](Sc3nc4ccccc4[nH]3)C[C@H]2C(=O)N(C)C)cc1C,-,.,.,.,.,.
CC(C)(C)S(=O)N1Cc2cc(C(=O)NCc3ccc(Oc4ccccc4)cc3)nc(-c3cccc(-c4cc5ccccc5o4)c3)c2[C@H]1CCO (some centres not stated),.,-,-,-,?,?
O=C1OCCC1Sc1nnc(-c2ccc(Cl)cc2Cl)o1 (configuration not stated),-,-,-,-,?,6.31µM
Cc1ccc(-n2cc(CNC(C)c3cnn(C)c3)c(-c3ccc(F)cc3)n2)cc1 (configuration not stated),-,-,-,-,-,.
COc1cc(N2C(=O)C=CC2=O)ccc1N1C(=O)C=CC1=O,.,-,-,-,?,?
O=c1c2cc(Br)ccc2nc(-c2cccc(C(F)(F)F)c2)n1O,?,-,14.1µM,-,?,?
C1=Nc2ccccc2/C1=C/c1ccccc1,.,.,-,.,-,.
CC1(Cc2ccc(Cl)c(Cl)c2)C(=O)Nc2ccc(S(=O)(=O)NC3CCCCC3)cc21 (configuration not stated),-,-,-,-,12.6µM,-
C[C@H](NCc1ccc(OCc2cccc(F)c2)cc1)C(N)=O,.,.,.,.,.,19.3µM
CCN1CCN(C2=C(NS(=O)(=O)c3ccc(Br)cc3)C(=O)c3ccccc3C2=O)CC1,?,-,17.8µM,.,12.6µM,.
C[C@@H]1CN(Cc2ccc3c(c2)CN(C(=O)c2ccc(Oc4ccccc4)o2)CCO3)C[C@H](C)O1,-,.,.,.,.,.
S=C(Nc1ccccc1)N1CCCCCC1,-,-,-,-,-,-
NS(=O)(=O)c1cccc2c1C(=O)c1cccc(O)c1C2=O,.,.,.,.,.,3.06µM
N#Cc1ccc(C23CC4(C2)[C@H](CN(P(=O)(c2ccccc2)c2ccccc2)[C@@H]4c2ccccc2)C3c2ccc(Cl)nc2)cc1 (some centres not stated),?,-,-,-,12.6µM,-
COc1ccc(C2CC(=O)Oc3c(C(CCN4CCCCC4)c4ccc(N(C)C)cc4)c(OC)cc(OC)c32)cc1 (configuration not stated),8.91µM,?,-,?,-,-
N#Cc1nc(-c2ccc(COc3ccc(Cl)cc3)o2)oc1N1CCC(C(N)=O)CC1,?,.,-,.,?,20µM
C/C(Cn1nnc([N+](=O)[O-])n1)=N\NC(=O)c1ccc(Cl)c(Cl)c1,?,-,14.1µM,-,10µM,?
O=C(CN1C(=O)c2ccccc2C1=O)NCC1Cc2cccc(-c3ncccn3)c2O1 (configuration not stated),-,.,.,.,.,.
